# Most compounds without a hit are left out; they make up all but 2% or so of the library.
# GC-B act = human GC-B receptor activators, primary screen, HEK293 GC-B cells, cGMP TR-FRET, EC30 CNP | Atrial natriuretic peptide receptor 2 (Homo sapiens), P20594 | 0% at EC30 CNP, 100% saturating CNP | activation, % at 10 µM | 370,000 compounds, 0.11% hits;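 active = activation at 10 µM reaching about 35% in either raw or pattern-adjusted values, limit read from the data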
# Target sequence (P20594 whole entry, looked up): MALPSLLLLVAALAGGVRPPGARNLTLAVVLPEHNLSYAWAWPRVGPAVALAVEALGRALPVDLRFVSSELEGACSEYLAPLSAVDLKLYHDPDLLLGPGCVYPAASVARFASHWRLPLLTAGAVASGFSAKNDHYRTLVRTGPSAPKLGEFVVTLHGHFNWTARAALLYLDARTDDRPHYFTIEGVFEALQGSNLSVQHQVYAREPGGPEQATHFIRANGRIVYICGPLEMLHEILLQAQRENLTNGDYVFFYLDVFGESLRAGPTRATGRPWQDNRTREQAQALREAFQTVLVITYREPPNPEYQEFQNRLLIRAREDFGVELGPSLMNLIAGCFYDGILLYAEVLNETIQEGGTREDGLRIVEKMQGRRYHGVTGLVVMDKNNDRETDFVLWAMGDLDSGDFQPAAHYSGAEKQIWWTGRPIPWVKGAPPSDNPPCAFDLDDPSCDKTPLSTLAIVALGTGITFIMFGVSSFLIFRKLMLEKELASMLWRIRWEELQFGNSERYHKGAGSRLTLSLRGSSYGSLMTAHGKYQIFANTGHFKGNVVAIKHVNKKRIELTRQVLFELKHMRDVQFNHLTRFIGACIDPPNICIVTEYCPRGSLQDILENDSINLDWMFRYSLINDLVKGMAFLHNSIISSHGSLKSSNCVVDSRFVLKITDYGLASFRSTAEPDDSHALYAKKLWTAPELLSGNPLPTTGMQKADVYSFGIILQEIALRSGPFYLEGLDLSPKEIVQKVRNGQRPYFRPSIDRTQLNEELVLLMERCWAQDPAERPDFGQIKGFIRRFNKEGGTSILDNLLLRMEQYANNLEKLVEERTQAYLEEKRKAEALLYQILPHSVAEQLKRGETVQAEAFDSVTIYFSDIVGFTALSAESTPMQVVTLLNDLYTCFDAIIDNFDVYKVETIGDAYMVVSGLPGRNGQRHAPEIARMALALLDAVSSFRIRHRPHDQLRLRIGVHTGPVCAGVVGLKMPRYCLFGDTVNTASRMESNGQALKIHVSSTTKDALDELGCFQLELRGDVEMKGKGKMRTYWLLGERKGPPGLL
# GC-A act = GC-A stimulated cGMP production enhancers – HEK293 GC-A cells, cGMP TR-FRET, EC30 ANP, primary screen; 0% at EC30 ANP, 100% saturating ANP; AID 1671463, 2021; Atrial natriuretic peptide receptor 1 (Homo sapiens), P16066; activation, % at 10 µM; 370,000 compounds, 0.14% hits; in the data active = activation above about 40%
# A3A deaminase = APOBEC3A ssDNA deaminase inhibitors, primary screen, selectivity assay for APOBEC3G inhibitor project, biochemical, FAM/TAMRA oligo cleavage fluorescence | DNA dC->dU-editing enzyme APOBEC-3A (Homo sapiens), P31941 | recombinant A3A, FAM/TAMRA ssDNA deamination fluorescence | inhibition, % at 20 µM | 330,000 compounds, 0.41% hits | AID 493011, 2011;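 active = at least 40% inhibition at 20 µM here, with at most 30% in a related deaminase screen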;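 note: plate controls were A3A with DMSO for no effect and wells lacking A3A enzyme for full effect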
# A3G deaminase = APOBEC3G DNA deaminase inhibitors, primary screen, biochemical, fluorescence, single-stranded DNA substrate, uHTS | recombinant A3G, ssDNA deamination FAM/TAMRA fluorescence | inhibition, % at 20 µM | 330,000 compounds, 0.28% hits;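 active = inhibition of at least 40% at 20 µM, with no more than 30% in the related APOBEC3A deaminase screen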;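 note: plate controls were DMSO wells with A3G for no effect and wells lacking A3G enzyme for full effect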
# Neddyl block = inhibitors of cullin neddylation, primary screen, biochemical, TR-FRET, uHTS, NAE and Ubc12. NEDD8-conjugating enzyme Ubc12 (Homo sapiens) + NEDD8-activating enzyme E1 regulatory …. inhibition, % at 25 µM. 360,000 compounds, 0.58% hits. AID 651699, 2012; in the data active = inhibition above about 36%
# PfG6PD inh = PfG6PD enzyme inhibitors, primary screen, biochemical, fluorescence intensity, uHTS; PfGluPho enzyme, NADPH resazurin-diaphorase fluorescence; inhibition, % at 20 µM; 350,000 compounds, 0.78% hits;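 active = inhibition reaching at least a set limit at 20 µM in the primary screen, cut at about 59% in these data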;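 note: 0% = DMSO wells with substrate and 100% = DMSO wells lacking glucose-6-phosphate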
# PfG6PD confirm = PfG6PD inhibitors, hit retest, confirmation, biochemical, fluorescence intensity, single concentration. 2,400 compounds, 34% hits. shares compounds with PfG6PD inh. recombinant PfGluPho, NADPH-diaphorase-resazurin fluorescence. AID 504753, 2011. inhibition, % at 20 µM;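 active = inhibition of at least 50% at 20 µM in any single replicate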;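 note: 0% = DMSO with substrate and 100% = DMSO lacking glucose-6-phosphate substrate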
# Diaphorase 10uM = diaphorase inhibitors and chemical oxidizers, confirmation, counter-screen for P. falciparum G6PD inhibitor project, biochemical, fluorescence intensity, 10 µM NADPH; shares compounds with PfG6PD inh; diaphorase-coupled resazurin reduction, NADPH 10 uM; inhibition, % at 20 µM; 820 compounds, 39% hits; AID 504862, 2011;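 active = average inhibition reaching 50% or more with the compound at 20 µM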;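 note: resorufin red fluorescence formed as diaphorase reduces resazurin using NADPH; 0% = DMSO with enzyme and 100% = DMSO without enzyme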
# Diaph ctr 30uM = diaphorase inhibitors and chemical oxidizers, confirmation, counter-screen for P. falciparum G6PD inhibitor project, biochemical, fluorescence intensity, 30 µM NADPH. AID 504863, 2011. inhibition, % at 20 µM. shares compounds with PfG6PD inh. 820 compounds, 29% hits. Diaphorase/resazurin coupled assay, resorufin fluorescence;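 active = inhibition averaging 50% or more, tested at 20 µM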;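 note: 0% = DMSO with enzyme and 100% = DMSO wells lacking diaphorase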
# * marks the source's active call; other numbers are inactive results; x = no result shown.
SMILES,GC-B act,GC-A act,A3A deaminase,A3G deaminase,Neddyl block,PfG6PD inh,PfG6PD confirm,others
CC(C)c1ccccc1OCCNC(=S)NC(=O)c1cccnc1,-1.6,-7.2,-1.0,-2.2,14.3,67.2*,21.1,
O=C1CCC2(CCC(c3ccccc3)CC2)N1CCO (stereo unspecified),2.0,0.9,x,x,x,x,x,
CN(CCCOC(=O)c1cc2ccccc2o1)C1CN(Cc2cn(Cc3ccccc3C(F)(F)F)nn2)S(=O)(=O)C1 (stereo unspecified),-6.3,-5.3,x,x,x,x,x,
Cc1ccc(NC(=S)NNC(=O)Nc2ccccc2)cc1,0.6,-2.1,4.1,0.0,-2.8,16.1,x,
COc1cc(/C=N/N2C(C)CCCC2C)cc(OC)c1O (stereo unspecified),-1.1,-1.3,-0.3,8.4,1.8,84.4*,18.2,
O=C(N/N=C/c1cc2c(cc1[N+](=O)[O-])OCO2)c1ccccn1,4.0,1.4,14.8,15.3,-24.8,72.3*,20.1,
O=C(Nc1cc(S(=O)(=O)N2CCOCC2)ccc1N1CCCC1)c1ccccc1F,8.2,2.2,x,x,-4.2,0.5,x,
O=C(c1ccc2nc(-c3ccco3)c(-c3ccco3)nc2c1)N1CCN(c2ncccn2)CC1,-4.7,-4.0,96.7,93.3,4.5,68.5*,1.8,
O=S1(=O)c2ccc(N3CCCC3)cc2Oc2ccccc2CN1Cc1cn(Cc2ccc(C(F)(F)F)cc2)nn1,5.9,2.0,x,x,x,x,x,
COc1cc(NCc2ccccc2O)c2ncccc2c1,6.2,1.2,-7.5,-9.9,7.9,64.6*,55.7*,Diaphorase 10uM=-1.9;Diaph ctr 30uM=-7.3
C=CCN(CC#Cc1ccccc1)Cc1ccc(OC)cc1,-5.7,-1.6,x,x,x,x,x,
Cc1nc2ccc(NC3=NCCCCC3)cc2s1,2.0,0.4,-1.4,-0.1,1.2,64.0*,37.8,
CCOc1ccccc1Oc1nc(-c2ccccc2O)nc2ccccc12,-1.0,-9.2,-1.6,-3.7,-3.6,86.0*,14.8,
CC(C)(C)N1C(=O)c2ccccc2NC(=O)N1Cc1ccccc1,1.0,-2.7,-0.8,-4.8,-7.1,24.2,x,
COc1ccc(-c2cn3c4c(sc3n2)CCCC4)cc1,-10.3,1.9,-2.6,-4.2,5.0,93.3*,45.2,
Cc1cccc(Sc2ccc([N+](=O)[O-])cc2[N+](=O)[O-])n1,6.0,0.9,0.6,6.8,-45.7,64.3*,19.9,
CN(NS(=O)(=O)c1ccc([N+](=O)[O-])cc1)c1ccccc1,4.8,2.6,x,x,-21.9,82.3*,54.9*,Diaphorase 10uM=91.2*;Diaph ctr 30uM=84.8*
O=c1c2ccccc2oc2cc(C#Cc3ccccn3)ccc12,-1.2,-6.6,-2.2,-3.1,-378.8,2.1,x,
CCCCNC(=O)NCCCN1CCN(c2ccc(F)cc2)CC1,2.2,2.7,x,x,x,x,x,
COc1ccccc1NC(=O)CSc1nc2c(sc3ccccc32)c(=O)n1CCN(C)C,-4.7,-3.3,6.7,1.7,8.9,-2.4,x,
Cc1ccccc1-c1nc(CS(=O)CC(=O)NCc2ccccc2)c(C)o1 (stereo unspecified),3.0,-3.4,4.9,9.8,-10.2,14.9,x,
Cc1ccc2c(c1)[nH]c1c(N3CCN(Cc4ccccc4)CC3)ncnc12,2.3,4.0,-2.5,-6.2,31.0,61.2*,-21.9,
Cc1ccc(CN2CCCCC(NC(=O)c3ccc(COc4ccccc4)cc3)C2=O)cc1 (stereo unspecified),-1.3,7.5,x,x,x,x,x,
Cc1ccc(-c2nn(-c3ccccc3)cc2/C=N/NC(=O)c2ccncc2)o1,-2.6,-4.7,-4.3,-3.7,3.7,59.6*,-26.9,
O=C(OCc1cn(Cc2ccc(Cl)cc2)nn1)N1CCOCC1,-1.8,0.1,x,x,x,x,x,
SMILES,GC-B act,GC-A act,A3A deaminase,A3G deaminase,Neddyl block,PfG6PD inh,PfG6PD confirm,others
Cc1ccsc1/C=N/n1c(-c2ccccc2)n[nH]c1=S,-1.6,-4.4,-2.2,32.0,-6.9,39.0,x,
Cc1ccc(NC2=NCCC2)cc1Cl,3.4,1.7,-2.3,-1.1,-5.5,12.4,x,
Clc1ccc(-c2csc(NCC3CCCO3)n2)cc1 (stereo unspecified),0.5,1.1,x,x,x,x,x,
C[C@H]1[C@@H](c2ccccc2)Oc2c(Cl)cccc2S(=O)(=O)N1C,-1.2,-2.6,x,x,x,x,x,
CC1CCc2[nH]c3ccc(C(=O)N(C)CC(=O)Nc4ccccc4Br)cc3c2C1 (stereo unspecified),2.7,2.9,0.5,-2.3,17.2,89.9*,47.4,
O=C(CN1CCc2onc(-c3ccc(-n4cc(COc5ccc([N+](=O)[O-])cc5)nn4)cc3)c2C1=O)N1CCOCC1,-8.0,2.7,x,x,x,x,x,
COc1ccc(C(=O)C2(C(=O)NCc3ccccc3)CC(c3ccccn3)=NO2)cc1 (stereo unspecified),4.5,0.0,x,x,x,x,x,
COc1ccc(C(=O)/C=C2\Sc3ccccc3N2C)cc1,-7.2,-2.5,-3.0,0.1,28.3,94.6*,47.7*,Diaphorase 10uM=55.3*;Diaph ctr 30uM=30.8
O=C(NCc1cccc(Cl)c1)O[C@H]1CC[C@@]23CCCN2C(=O)CCC[C@H]3C1,3.3,-4.7,x,x,x,x,x,
Cn1cc(S(=O)(=O)Cc2ccc(F)cc2)c2ccccc21,-1.2,0.8,-8.2,-8.2,0.7,102.6*,62.3*,Diaphorase 10uM=68.9*;Diaph ctr 30uM=51.1*
CNS(=O)(=O)c1ccc2nc(NC(=O)c3ccc(N4C(=O)CCC4=O)cc3)sc2c1,0.7,2.4,-2.3,-10.5,25.8,63.5*,40.9,
COC1=C(N)C(=O)c2nc(C)ccc2C1=O,-0.3,0.2,x,x,-55.6,108.6*,93.2*,Diaphorase 10uM=49.0;Diaph ctr 30uM=56.8*

# Compound activity (PubChem BioAssay)
